# Laboratory results reported in the supplement of paper PMC6555819.
# System: VDR:RXRa (NR concentration 270 nM, RXRa partner concentration 90 nM)
# Experiment: PBM binding z-score (relative to random genomic background probes); higher = stronger binding; sequences stand for … in GC…GCGATTGACAGCGTAGAATGAAGG
# Experimental: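 Protein-binding microarray (Agilent 4x180K custom design, double-stranded 60-nt probes: 5' GC cap, 34-nt variable region, 24-nt constant primer region; full probe sequence given). Purified or IVT nuclear receptor:RXRα heterodimers (3:1 NR:RXRα, mostly 270:90 nM) or homodimers were incubated for 1 h in PBS with 2% milk and no ligand, then detected with Alexa488 antibodies. Fluorescence from o1-orientation probes (~5 replicates averaged) was converted to z-scores against 500 random hg19 background probes. Variable regions are seed direct-repeat (DR0–DR5) sites, all their single-nucleotide variants and half-site ablations.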
row,Sequence,PBM binding z-score
1,GCAGACAGGTGAAACCCAGGTAACTCAGGGTGGC,-0.302
2,TCTTGTAGATCAATAGAGGTGAAGAAAGTGCGCT,0.991
3,ACTAGCAGGCCAAGTGTGGGTCACTCAAACAAAG,0.53
4,AACGAAAGGTCGAGGTGAGTATAGAGAAAGGGAA,2.85
5,TGTAGTTGGTCACGGAGGTCACACACGACGGGTA,5.47
6,TCTAGTTGGTCACGGAGGTTACACACGACGGGTA,3.16
7,ACTAGTTGGTCAGCGGAGGTCACACACAATTCGG,3.98
8,TCTCGGAGGACACGACGGTCAGAGCTTTCCAGAG,-0.164
9,TCTATTAGTTGATTAGTGCAACCGAAACAGCGGA,0.827
10,CGAACTAGGTCAAGGATAGTGAATCTCCGCACGC,1.19
11,ACAGACAGGTGAGTGAAGGTATCTCAGCTGGACG,-0.617
12,CGTCCAAGGTCAAGTTCAGTGAAAGAGACTCGAA,4.91
13,CCGAGTCGGTTATGGGGCATTCAGGCAACGGTGA,-0.358
14,AGTCAAAGTTCACTAGGTAGCGTAAGATTCAGCT,3.56
15,CGTACAAGGTCAATGCTAGGTCAGTGAAAGCATT,5.24
16,ATCGAAAGGTCGAAGGTGAGTATCCCCACCCGAA,2.53
17,TCGAGTAGGTTACCAATTGGGCATTCAGCTTTCT,-0.197
18,TCGAGTAGGTAAGTCGGGGCATTCAGCCAACATA,0.394
19,GATACAGGGTCAAGGACAGAGTACGCGTATTGAT,4.78
20,CAAACTAGGTCACCGGAAGGTCAAAGTCCGCATG,6.25

row,Sequence,PBM binding z-score
1,CCTAGCAAGCCAGGGTCACTCAAGCATTTCGCTT,2.8
2,ACTAGCAGGCCGAGTTTGGGTCACTCAAACAAAG,0.459
3,CCAGACAGGTGAGAAGTTAACTCAGCCTCGATTA,-0.0797
4,CAGCCTAGGTCAGGGGCAGTATAGGAGGAACGTT,0.806
5,ATCTCTAGGTAAAGATAGTTCAATGAATGCAAAT,1.61
6,GCTAGCGGGCCATTTGGGTCACTCAATGACGGGC,0.753
7,CGTTACGGGTCACTGACAGGTTATAGCATTTGGA,3.87
8,CCGACTGGGGCAGAAATGTTACCATACCATCCGG,-0.557
9,CCATACGGGTCAAGGTTATAGCACGGGTGGTACG,3.11
10,GCAGACAGGTGAAACGCAGGTAATTCAGGGTGGC,-0.324
11,TCTTGGAGATCAGCAGGTTAAGAAAGCTGGCCAA,0.335
12,TTTAGTTGGTCACGGAGGTCACACACGACGGGTA,6.05
13,ATCCCTAGGTAACAAGTTCAGTGAAAGAGAGGAC,1.91
14,CCTACTGGTCCATCAGGTCATTGATATCAACGTT,2.46
15,ACTCGGAGGACAAAGGCCAGAGCTACGCCAGTGA,-0.667
16,GCTAGCAGGCCATTTGGGTAACTCAATGACGGGC,-0.713
17,CCTAGCAGGGCAGGGTCACTCAAGCATTTCGCTT,2.88
18,CCGACTGGGGCACAGGTTACCATACTCAGTACGA,-0.165
19,CAGCCTAGGTCAGGGCCACTATAGGAGGAACGTT,0.305
20,GCGACTGAGGCATCAGCAGGTTACCATAACTTAA,-0.37
